# Where “and” joins values, the source holds several entries; their conditions need not be identical. Identical values can stand only once. About 2,000 (36%) of roughly 5,500 compounds were called active. Not shown: some 18% with an inconclusive outcome. Cut-off read from the data, not from the text of the source: active = normalized growth mostly below about 0.91 (no sharp cut-off); inconclusive = no clear call, values can overlap the other calls; inactive = mostly above about 0.92. This is one part of the list.
# Experiment: chemical genetic growth profiling, strain panel (AID 1159580);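 note: tested at 20 µM; growth read once vehicle control cultures reached saturation at 30 °C; 1 = growth at the plate median or of vehicle wells; lower values mean less growth of the strain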
# Conditions: S. cerevisiae deletion strains, growth OD
structure (smiles),measurement,setting,value
CN1CCC[C@@H]1CCO[C@](C)(c1ccccc1)c1ccc(Cl)cc1,normalized growth,"locus YAL013W, strain DEP1, stronger effect = lower value",0.998 (inactive)
same,normalized growth,"locus YAL021C, strain ccr4, stronger effect = lower value",0.88 (active)
same,normalized growth,"locus YAL026C, strain drs2, stronger effect = lower value",0.62 (active)
same,normalized growth,"locus YAL030W, strain snc1, stronger effect = lower value",1 (inactive)
same,normalized growth,"locus YBL061C, strain skt5, stronger effect = lower value",0.998 (inactive)
same,normalized growth,"locus YBR009C, strain hhf1, stronger effect = lower value",0.957 (inactive)
same,normalized growth,"locus YBR021W, strain FUR4, stronger effect = lower value",0.671 (active)
same,normalized growth,"locus YBR023C, strain chs3, stronger effect = lower value",0.949 (inactive)
same,normalized growth,"locus YBR171W, strain sec66, stronger effect = lower value",0.997 (inactive)
same,normalized growth,"locus YBR229C, strain ROT2, stronger effect = lower value",1.01 (inactive)
same,normalized growth,"locus YBR231C, strain swc5, stronger effect = lower value",0.984 (inactive)
same,normalized growth,"locus YBR279W, strain paf1, stronger effect = lower value",0.964 (inactive)
same,normalized growth,"locus YCL011C, strain gbp2, stronger effect = lower value",0.959 (inactive)
same,normalized growth,"locus YCL016C, strain dcc1, stronger effect = lower value",0.968 (inactive)
same,normalized growth,"locus YCL029C, strain bik1, stronger effect = lower value",0.991 (inactive)
same,normalized growth,"locus YCL069W, strain vba3, stronger effect = lower value",0.969 (inactive)
same,normalized growth,"locus YCR088W, strain abp1, stronger effect = lower value",0.999 (inactive)
same,normalized growth,"locus YDL005C, strain med2, stronger effect = lower value",1 (inactive)
same,normalized growth,"locus YDL035C, strain GPR1, stronger effect = lower value",0.913 (inactive)
same,normalized growth,"locus YDL040C, strain nat1, stronger effect = lower value",1 (inactive)
same,normalized growth,"locus YDL074C, strain BRE1, stronger effect = lower value",0.817 (inactive)
same,normalized growth,"locus YDL101C, strain DUN1, stronger effect = lower value",1.01 (inactive)
same,normalized growth,"locus YDL134C, strain PPH21, stronger effect = lower value",1.01 (inactive)
same,normalized growth,"locus YDL185W, strain tfp1, stronger effect = lower value",0.99 (inactive)
same,normalized growth,"locus YDL192W, strain arf1, stronger effect = lower value",1.01 (inactive)
same,normalized growth,"locus YDR001C, strain nth1, stronger effect = lower value",1.02 (inactive)
same,normalized growth,"locus YDR069C, strain doa4, stronger effect = lower value",0.955 (inactive)
same,normalized growth,"locus YDR101C, strain arx1, stronger effect = lower value",0.988 (inactive)
same,normalized growth,"locus YDR137W, strain rgp1, stronger effect = lower value",1.24 [resistant] (active)
same,normalized growth,"locus YDR150W, strain NUM1, stronger effect = lower value",1.02 (inactive)
same,normalized growth,"locus YDR159W, strain sac3, stronger effect = lower value",1.01 (inactive)
same,normalized growth,"locus YDR162C, strain NBP2, stronger effect = lower value",0.993 (inactive)
same,normalized growth,"locus YDR195W, strain ref2",1.08 (inactive)
same,normalized growth,"locus YDR297W, strain sur2, stronger effect = lower value",0.998 (inactive)
same,normalized growth,"locus YDR318W, strain mcm21, stronger effect = lower value",0.984 (inactive)
same,normalized growth,"locus YDR334W, strain swr1, stronger effect = lower value",1.01 (inactive)
same,normalized growth,"locus YDR335W, strain msn5, stronger effect = lower value",0.987 (inactive)
same,normalized growth,"locus YDR388W, stronger effect = lower value",0.911 (active)
same,normalized growth,"locus YDR392W, strain spt3, stronger effect = lower value",0.866 (inactive)
same,normalized growth,"locus YDR502C, strain sam2, stronger effect = lower value",0.97 (inactive)
same,normalized growth,"locus YEL003W, strain gim4, stronger effect = lower value",0.952 (inactive)
same,normalized growth,"locus YEL037C, strain rad23, stronger effect = lower value",0.993 (inactive)
same,normalized growth,"locus YEL061C, strain CIN8 (second series), stronger effect = lower value",1 (inactive)
same,normalized growth,"locus YEL061C, strain CIN8, stronger effect = lower value",1 (inactive)
same,normalized growth,"locus YER015W, strain faa2, stronger effect = lower value",0.798 (active)
same,normalized growth,"locus YER016W, strain bim1, stronger effect = lower value",0.992 (inactive)
same,normalized growth,"locus YER110C, stronger effect = lower value",0.999 (inactive)
same,normalized growth,"locus YER111C, strain swi4, stronger effect = lower value",1.02 (inactive)
same,normalized growth,"locus YER155C, strain BEM2 (second series), stronger effect = lower value",0.818 (active)
same,normalized growth,"locus YER155C, strain BEM2, stronger effect = lower value",1.03 (inactive)
same,normalized growth,"locus YER167W, strain BCK2, stronger effect = lower value",1 (inactive)
same,normalized growth,"locus YFR010W, strain ubp6, stronger effect = lower value",0.898 (active)
same,normalized growth,"locus YGL078C, strain dbp3, stronger effect = lower value",0.99 (inactive)
same,normalized growth,"locus YGL086W, strain mad1, stronger effect = lower value",0.973 (inactive)
same,normalized growth,"locus YGL167C, strain pmr1, stronger effect = lower value",1.02 (inactive)
same,normalized growth,"locus YGL173C, strain kem1, stronger effect = lower value",0.955 (inactive)
same,normalized growth,"locus YGL227W, strain vid30, stronger effect = lower value",0.996 (inactive)
same,normalized growth,"locus YGL240W, strain doc1, stronger effect = lower value",0.919 (inactive)
same,normalized growth,"locus YGL248W, strain PDE1, stronger effect = lower value",1.01 (inactive)
same,normalized growth,"locus YGL253W, strain hxk2, stronger effect = lower value",0.916 (inactive)
same,normalized growth,"locus YGR078C, strain PAC10, stronger effect = lower value",0.95 (inactive)
same,normalized growth,"locus YGR135W, strain pre9, stronger effect = lower value",0.879 (active)
same,normalized growth,"locus YGR229C, strain SMI1, stronger effect = lower value",0.491 (active)
same,normalized growth,"locus YGR252W, strain gcn5, stronger effect = lower value",0.688 (active)
same,normalized growth,"locus YHR013C, strain ard1, stronger effect = lower value",0.856 (inactive)
same,normalized growth,"locus YHR027C, strain rpn1, stronger effect = lower value",0.904 (active)
same,normalized growth,"locus YHR030C, strain SLT2, stronger effect = lower value",0.843 (active) and 0.985 (inactive)
same,normalized growth,"locus YHR079C, strain IRE1 (second series), stronger effect = lower value",0.994 (inactive)
same,normalized growth,"locus YHR079C, strain IRE1, stronger effect = lower value",0.992 (inactive)
same,normalized growth,"locus YHR094C, strain hxt1, stronger effect = lower value",0.994 (inactive)
same,normalized growth,"locus YHR129C, strain ARP1, stronger effect = lower value",1.01 (inactive)
same,normalized growth,"locus YHR142W, strain chs7, stronger effect = lower value",0.884 (inactive)
same,normalized growth,"locus YHR200W, strain rpn10, stronger effect = lower value",1 (inactive)
same,normalized growth,"locus YIL066C, strain RNR3, stronger effect = lower value",0.978 (inactive)
same,normalized growth,"locus YIL073C, strain SPO22, stronger effect = lower value",0.904 (inactive)
same,normalized growth,"locus YIL125W, strain kgd1, stronger effect = lower value",0.999 (inactive)
same,normalized growth,"locus YIR030C, strain dcg1, stronger effect = lower value",0.993 (inactive)
same,normalized growth,"locus YJL092W, strain hpr5, stronger effect = lower value",0.982 (inactive)
same,normalized growth,"locus YJL095W, strain BCK1 (second series), stronger effect = lower value",0.923 (inactive)
same,normalized growth,"locus YJL095W, strain BCK1, stronger effect = lower value",0.745 (active) and 0.991 (inactive)
same,normalized growth,"locus YJL115W, strain asf1, stronger effect = lower value",0.999 (inactive)
same,normalized growth,"locus YJL129C, strain trk1, stronger effect = lower value",0.921 (inactive)
same,normalized growth,"locus YJL134W, strain LCB3, stronger effect = lower value",1.01 (inactive)
same,normalized growth,"locus YJL154C, strain vps35, stronger effect = lower value",0.996 (inactive)
same,normalized growth,"locus YJL164C, strain tpk1, stronger effect = lower value",0.937 (inactive)
same,normalized growth,"locus YJL166W, strain qcr8, stronger effect = lower value",0.94 (inactive)
same,normalized growth,"locus YJL168C, strain set2, stronger effect = lower value",1 (inactive)
same,normalized growth,"locus YJL187C, strain SWE1 (second series), stronger effect = lower value",0.987 (inactive)
same,normalized growth,"locus YJL187C, strain SWE1, stronger effect = lower value",0.992 (inactive)
same,normalized growth,"locus YJR043C, strain POL32, stronger effect = lower value",1.03 (inactive)
same,normalized growth,"locus YJR066W, strain TOR1, stronger effect = lower value",0.97 (inactive)

# Reference: PubChem BioAssay AID1159580 (chemical genetic matrix, 2015)
